Laboratory results as given in PubChem BioAssay (EPA / NIEHS).
Results filed as inconclusive are left out. Calls of active or inactive are those of the source. Rule for the calls: active = hit-call score of the fitted dose curve at least 0.9, where 1 is the maximum; inconclusive = response in the unintended direction; inactive = score below 0.9.

Each compound was assayed on HMG-CoA synthase (HMGCS2), HMGCS2 (gene 3158) (assay: CLD_HMGCS2_24hr: CellzDirect (CLD) Gene Expression Assay for HMG-CoA synthase (HMGCS2) at 24 hours (AID 2283691)).
Method: CLD_24hr is a cell-based, multiplexed-readout assay that uses hepatocyte, a human liver primary cell, with measurements taken at 24 hours after chemical dosing in a 96-well plate.CLD_HMGCS2_24hr is one of 16 assay component(s) measured or calculated from the CLD_24hr assay. It is designed to make measurements of mRNA induction, a form of inducible reporter, as detected with chemiluminescence signals by Quantitative Nuclease Protection Assay (qNPA) technology.Data from the assay component CLD_HMGCS2_24hr was analyzed at the endpoint, CLD_HMGCS2_24hr, in the positive analysis fitting direction relative to DMSO as the negative control and baseline of activity. Using a type of inducible reporter, gain-of-signal activity can be used to understand changes in the reporter gene as they relate to the gene HMGCS2. Furthermore, this assay endpoint can be referred to as a primary readout. To generalize the intended target to other relatable targets, this assay endpoint is annotated to the lyase intended target family, where subfamily is HMG-CoA synthase.
Human hepatocyte cultures were treated daily for two consecutive days with fresh dosing solutions containing appropriate concentrations of the 320 ToxCast chemicals (chemical identities were blinded to CellzDirect and other ToxCast collaborators), vehicle control (0.2% DMSO), and positive control inducers as summarized in Table 1. Due to the large number of treatment groups and chemicals examined, the ToxCast chemicals were divided into two groups (spanning two independent cultures of hepatocytes from separate donor preparations (Hu778: ToxCast plates 1 and 2; Hu776: ToxCast plates 3 and 4). Each preparation of human hepatocyte cultures was treated with respective vehicle control, medium only control, set of six positive controls/reference chemicals for the five hepatic receptor pathways, and a subset of eight of the ToxCast chemicals (indoxacarb, pyrithiobac-sodium, norflurazon, cyhalofop-butyl, methomyl, thiram, acetochlor, and propiconazole). These replicate data, coupled with internal replicates designed within the blinded ToxCast chemical library, provided additional data to evaluate interindividual differences between hepatocyte preparations and their potential impact on chemical profiles.Cell morphology and integrity were evaluated using phase-contrast microscopy as an indicator of hepatocyte cell health (Tyson & Green, 1987). Cultures for each treatment group (i.e., media, vehicle [0.2% DMSO], positive control inducers [multiple concentrations], and the ToxCast chemicals [multiple concentrations]) were observed and cell morphology was assessed relative to vehicle control cultures at each harvest time point (0, 6, 24, or 48 h). […] Images were evaluated at the conclusion of the study to assess changes in cell integrity and account for the effects of chemical exposure on uncharacteristic changes in concentration-dependent gene expression profiles. The results from these determinations of apparent cytotoxicity were annotated (yes/no) alongside the corresponding qNPA data for reference.At the conclusion of each treatment period, hepatocyte cultures (96-well) were washed with 1 volume of HBSS, lysed by addition of 25 ul ArrayPlate lysis buffer (HTG, Tucson, AZ), and 70 ul/well of Denaturation Oil, denatured by incubation at 95C for 10 min, and frozen at approximately -70C until analysis by nuclease protection assay (qNPA) (Roberts et al., 2007). For qNPA analysis, cell lysates were thawed at 50C for approximately 30 min, qNPA probes were added, and samples were incubated at 95C for 10 min to begin the detection process by denaturing the target RNA, dissociating the duplexes and secondary structure hybridization. At the conclusion of the hybridization period, S1 nuclease reagent was added to each sample to digest all nonprotected nucleotides at 50C for 60-90 min. […]

Row | Structure (SMILES) | outcome
1 | O=c1ccc(=O)[nH][nH]1 | inactive
2 | CC(Oc1cccc(Cl)c1)C(=O)O (stereo not given) | inactive
3 | CNC(=O)ON=C(SC)C(=O)N(C)C | inactive
4 | CC(=NC#N)N(C)Cc1ccc(Cl)nc1 | inactive
5 | CC1=NNC(=O)N(/N=C/c2cccnc2)C1 | inactive
6 | C[N+]1(C)CCCCC1 | inactive
7 | O=C(O)c1cc(Oc2ccc(C(F)(F)F)cc2Cl)ccc1[N+](=O)[O-] | inactive
8 | CCc1cnc(C2=NC(C)(C(C)C)C(=O)N2)c(C(=O)O)c1 (stereo not given) | inactive
9 | CSC1=N[C@@](C)(c2ccccc2)C(=O)N1Nc1ccccc1 | inactive
10 | CC(COc1ccc(Oc2ccccc2)cc1)Oc1ccccn1 (stereo not given) | inactive
11 | COP(=O)(OC)C(O)C(Cl)(Cl)Cl (stereo not given) | inactive
12 | CN(C)[C@@H]1C(=O)C(C(N)=O)=C(O)[C@@]2(O)C(=O)C3=C(O)c4c(O)cccc4[C@@](C)(O)[C@H]3[C@H](O)[C@@H]12 | inactive
13 | CC[C@H](C)[C@H]1O[C@]2(C=C[C@@H]1C)C[C@@H]1C[C@@H](C/C=C(\C)[C@@H](O[C@H]3C[C@H](OC)[C@@H](O[C@H]4C[C@H](OC)[C@@H](NC)[C@H](C)O4)[C@H](C)O3)[C@@H](C)/C=C/C=C3\CO[C@@H]4[C@H](O)C(C)=C[C@@H](C(=O)O1)[C@]34O)O2 | inactive
14 | COc1cc(OC)nc(Sc2cccc(Cl)c2C(=O)O)n1 | inactive
15 | CCOP(=O)(OCC)Oc1cc(C)nc(C(C)C)n1 | inactive
16 | CCOP(=S)(OCC)OC(Cl)C(Cl)(Cl)Cl (stereo not given) | inactive
17 | CCOP(=S)(OCC)SCCSCC | inactive
18 | CCCCOC(=O)c1ccccc1C(=O)O | inactive
19 | CCCCOC(=O)[C@@H](C)Oc1ccc(Oc2ccc(C#N)cc2F)cc1 | inactive
20 | CCCSP(=O)(OCC)SCCC | inactive
